From PubChem BioAssay (NCATS) come the findings set out here.

The target in test [1] is Estrogen receptor (Homo sapiens) (UniProt P03372). As to the kind of experiment: qHTS assay for small molecule antagonists of estrogen receptor alpha signaling (AID 588513; active = well fitted curve in the direction sought with a large enough effect in the signal ratio, with a control signal flat, not every such curve was filed as active; the % refers to the signal ratio; note: % is set by controls: 0 for no effect and ±100 for the full control effect). The procedure, abridged: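 ER-alpha-UAS-bla GripTite HEK 293 cells in 2% charcoal/dextran-treated FBS medium; compounds titrated (1:2, duplicate), then stimulated with 0.5 nM 17-beta-estradiol for 18 h at 37C. CCF4 beta-lactamase fluorescence; Hill-fit IC50 and efficacy.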
Chain of Estrogen receptor (Homo sapiens) (P03372 whole entry, looked up): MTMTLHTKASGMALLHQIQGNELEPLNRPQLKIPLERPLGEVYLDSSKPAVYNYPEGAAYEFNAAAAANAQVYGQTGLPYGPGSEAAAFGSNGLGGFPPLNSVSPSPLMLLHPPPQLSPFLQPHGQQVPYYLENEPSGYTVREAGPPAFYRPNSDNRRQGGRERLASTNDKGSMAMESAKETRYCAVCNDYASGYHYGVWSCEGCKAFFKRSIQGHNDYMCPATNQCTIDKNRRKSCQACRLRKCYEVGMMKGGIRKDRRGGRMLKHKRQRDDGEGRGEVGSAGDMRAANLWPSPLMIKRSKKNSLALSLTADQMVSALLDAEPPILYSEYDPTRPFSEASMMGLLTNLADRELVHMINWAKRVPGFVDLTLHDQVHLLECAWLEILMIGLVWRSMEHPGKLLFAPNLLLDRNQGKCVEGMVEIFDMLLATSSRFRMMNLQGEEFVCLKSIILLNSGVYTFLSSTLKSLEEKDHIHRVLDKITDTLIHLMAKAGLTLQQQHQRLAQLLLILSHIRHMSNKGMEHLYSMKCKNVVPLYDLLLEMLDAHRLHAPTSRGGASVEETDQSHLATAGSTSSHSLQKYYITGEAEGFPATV
For orientation: Quantitative high-throughput screening tests each substance at several concentrations.

Test [2] shares this target. Nature of the test: qHTS assay for small molecule agonists of estrogen receptor alpha signaling (AID 588514). Note: potency is the fitted concentration of half-maximal effect; nearly all actives have a fitted effect of over 70% in size. In outline: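 EC50 and efficacy came from Hill fits of beta-lactamase reporter signal (CCF4 dye, 2 h at room temperature) scaled between DMSO and 20 nM 17-beta-estradiol. Agonist mode: HEK293 ER-alpha-UAS-bla cells in charcoal/dextran-stripped serum medium, 18 h compound exposure at 37 C.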

Test [3] in a line: qHTS assay for small molecule antagonists of peroxisome proliferator-activated receptor delta signaling (AID 588535; active = well fitted inhibition curve with a large enough effect in the signal ratio, with a control signal flat, not every such curve was filed as active; the % refers to the signal ratio;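 for max response: cells co-treated with a PPAR-delta agonist as stimulator during compound exposure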). Particulars: HEK293T PPARd-UAS-bla, beta-lactamase FRET ratio, 18 h; 460 nm channel. In outline: (§1)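 Inhibition of PPAR-delta response element-driven beta-lactamase expression is measured in HEK293T cells exposed to a compound titration series for 18 hrs at 37 C. Half-maximal inhibition comes from Hill equation fitting.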

Test [4] deals with Peroxisome proliferator-activated receptor delta (Homo sapiens) (UniProt Q03181). The description is as above. The procedure, abridged:
as §1

Test [5] concerns the target Vitamin D3 receptor (Homo sapiens) (UniProt P11473). Nature of the test: qHTS assay for small molecule antagonists of vitamin D receptor signaling (AID 588541).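 Note: receptor activated by calcitriol during compound treatment; series mostly up to about 77 µM; % is set by controls: 0 for no effect and ±100 for the full control effect.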 In outline:
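VDR-UAS-bla HEK293T cells (2000/well, 2% charcoal-stripped FBS) were treated with titrated compounds plus 1-alpha,25-dihydroxyvitamin D3 (50 nM or 3 nM final) for 16 h at 37 C. CCF4 beta-lactamase fluorescence was read; Hill fits gave IC50.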

Test [6] shares this target. Nature of the test: qHTS assay for small molecule agonists of vitamin D receptor signaling (AID 588543).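 Note: 0% = DMSO basal and 100% = reference agonist control.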 The procedure, abridged: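 VDR-UAS-bla HEK293T cells, 2000/well, 2% charcoal-stripped FBS; compound titration 16 h at 37 C; CCF4 beta-lactamase ratio read. Normalized to 50 nM 1-alpha,25-dihydroxyvitamin D3 (100%) and DMSO; Hill fit gives EC50, efficacy.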
Test [7] in a line: qHTS assay for small molecule agonists of retinoid X receptor alpha signaling (AID 588544).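 For activation: 0% = DMSO basal wells and 100% = reference agonist.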 Conditions: HEK293T RXRa-UAS-bla, beta-lactamase reporter, 18 h; 530 nm emission.
The target of test [8] is Retinoic acid receptor RXR-alpha (Homo sapiens) (UniProt P19793). Described as above.
Chain of Retinoic acid receptor RXR-alpha (Homo sapiens) (P19793 whole entry, looked up): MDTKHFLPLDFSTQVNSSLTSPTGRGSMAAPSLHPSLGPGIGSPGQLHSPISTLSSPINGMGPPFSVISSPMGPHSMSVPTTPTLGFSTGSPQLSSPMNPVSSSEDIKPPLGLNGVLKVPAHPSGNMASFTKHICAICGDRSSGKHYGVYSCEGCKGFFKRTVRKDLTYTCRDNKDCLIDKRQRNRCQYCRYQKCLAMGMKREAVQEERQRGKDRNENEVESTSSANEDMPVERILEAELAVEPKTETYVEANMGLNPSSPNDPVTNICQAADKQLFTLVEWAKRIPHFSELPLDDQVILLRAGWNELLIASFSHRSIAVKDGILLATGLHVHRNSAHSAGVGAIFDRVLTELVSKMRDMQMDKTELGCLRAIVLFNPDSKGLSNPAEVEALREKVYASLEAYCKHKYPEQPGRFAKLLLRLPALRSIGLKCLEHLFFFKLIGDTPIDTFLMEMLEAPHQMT
Test [9] deals with Thyroid hormone receptor beta (Homo sapiens) (UniProt P10828). As to the kind of experiment: qHTS assay for small molecule agonists of thyroid hormone receptor beta signaling (AID 588545). In outline: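 In this cell-based screen, titrated compounds act on HEK 293 cells held in medium with 2% charcoal/dextran FBS, NEAA and pyruvate for 18 hrs at 37 C. Responses are expressed relative to T3 (10 nM) as 100% and basal DMSO as 0%.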
Chain of Thyroid hormone receptor beta (Homo sapiens) (P10828 whole entry, looked up): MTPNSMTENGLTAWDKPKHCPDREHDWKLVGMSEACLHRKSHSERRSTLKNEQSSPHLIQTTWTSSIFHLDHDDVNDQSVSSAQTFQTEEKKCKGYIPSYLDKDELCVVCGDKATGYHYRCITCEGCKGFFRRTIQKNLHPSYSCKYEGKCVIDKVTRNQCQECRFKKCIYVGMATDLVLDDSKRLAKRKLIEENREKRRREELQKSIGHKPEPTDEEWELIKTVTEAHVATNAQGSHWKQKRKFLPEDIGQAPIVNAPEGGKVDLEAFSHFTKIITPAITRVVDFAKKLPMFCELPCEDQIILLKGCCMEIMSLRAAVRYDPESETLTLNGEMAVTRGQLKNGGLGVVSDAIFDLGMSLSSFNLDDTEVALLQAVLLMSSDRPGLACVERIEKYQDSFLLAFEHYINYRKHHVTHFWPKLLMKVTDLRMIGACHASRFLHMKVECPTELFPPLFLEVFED

Test [10] is described as follows: qHTS assay for small molecule antagonists of retinoid X receptor alpha signaling (AID 588546; active = well fitted inhibition curve with a large enough effect in the signal ratio, with a control signal flat, not every such curve was filed as active; the % refers to the signal ratio;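 note: cells stimulated with 9-cis-retinoic acid as agonist; % is set by controls: 0 for no effect and ±100 for the full control effect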). Conditions: HEK293T RXRa-UAS-bla, beta-lactamase ratio, antagonist mode; measured here: W530 green channel, cytotoxicity proxy. In outline:
(§2)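 Beta-lactamase reporter inhibition, read as CCF4 fluorescence ratio (ex 405, em 460/530 nm) after 2 h at RT. HEK293T UAS-bla cells, 2500/well, were stimulated with 9-cis-RA at 500 or 100 nM final alongside test compound for 18 h at 37 C.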

For test [11], the target named is Retinoic acid receptor RXR-alpha (Homo sapiens) (UniProt P19793). Described as above. Particulars: HEK293T RXRa-UAS-bla, beta-lactamase ratio, antagonist mode. In outline: as §2
A short description of test [12]: S16 Schwann cell PMP22 intronic element beta-lactamase assay (AID 624044).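 Note: 0% = DMSO and -100% = potassium clavulanate positive control; nearly all actives have a fitted effect of over 15% in size.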 The procedure, abridged:
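Beta-lactamase reporter under a PMP22 intronic regulatory element in stable S16 rat Schwann cells; 24 h compound exposure. 460 nm blue signal normalized between DMSO (0%) and potassium clavulanate, with 535 nm FRET tracking viability; curves classed by r2 and response.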

Test [13] in a line: qHTS assay for small molecule agonists of the antioxidant response element (ARE) signaling pathway (AID 651741; active = well fitted activation curve with a large enough effect in the signal ratio; the % refers to the signal ratio; note: potency is the fitted concentration of half-maximal effect). The procedure, abridged:
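Reporter: beta-lactamase under ARE, stably in HepG2. Exposure: 16 h, 37 C, compounds delivered in DMSO by pin tool after 5 h cell preincubation. Readout: FRET substrate fluorescence after 2 h at RT.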

Test [14] is described as follows: qHTS assay for small molecule activators of the p53 signaling pathway (AID 651743; active = well fitted activation curve with a large enough effect in the signal ratio, not every such curve was filed as active; the % refers to the signal ratio; note: series mostly up to about 92 µM; % of control where 0% means no effect). Conditions: HCT-116 p53RE-bla, beta-lactamase FRET ratio, 16 h; activation: stronger effect = higher value. The procedure, abridged:
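Agonist-mode quantitative HTS in HCT-116 cells carrying a p53-response-element beta-lactamase reporter; 16 h compound treatment at 37 C, then FRET substrate loading for 2 h at room temperature and fluorescence read.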

Test [15] in a line: qHTS assay for small molecule activators of the nuclear factor-kappa B (NF-kB) signaling pathway (AID 651749; active = well fitted activation curve with a large enough effect in the signal ratio; the % refers to the signal ratio; note: series mostly up to about 77 µM; % of control where 0% means no effect). Particulars: NF-kB-bla ME-180 cells, beta-lactamase FRET ratio, 16 h; stronger effect = higher value. In outline:
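Human ME-180 cervical cells with an NF-kB-bla construct; compounds added via 23 nL pin transfer, DMSO as vehicle; incubation 16 hr. Reporter activity measured by FRET disruption.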

A short description of test [16]: qHTS assay for environmental chemicals that activate the Aryl hydrocarbon Receptor (AhR) signaling pathway (AID 651777; active = well fitted curve in the direction sought with a large enough effect; an effect the other way counts as inactive or inconclusive; note: % of control where 0% means no effect; nearly all actives have a fitted effect of over 15% in size). Particulars: 1A2-DRE human hepatoma cells, luciferase, 24 h; activation: stronger effect = higher value. In outline: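 Quantitative HTS in stably transfected human liver-derived cells whose luciferase gene sits downstream of the CYP1A2 promoter and dioxin response element. After 24 hr exposure at 37 C, One-Glo luminescence was measured.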

Test [17] deals with Peroxisome proliferator-activated receptor alpha (Homo sapiens) (UniProt Q07869). Nature of the test: qHTS assay for small molecule agonists of the peroxisome proliferator-activated receptor alpha (PPARalpha) signaling pathway (AID 651778; active = well fitted curve in the direction sought with a large enough effect; an effect the other way counts as inactive or inconclusive; note: % of control where 0% means no effect). Particulars: PathHunter PPARalpha complementation, chemiluminescence, 6 h; max response: stronger effect = higher value. The procedure, abridged: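 Cells plated at 2,000/well and held overnight at 37 C, 5% CO2, then compound added by pin tool for 6 hr; after PathHunter detection reagent and 60 min at room temperature, chemiluminescence from enzyme complementation was read.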
Chain of Peroxisome proliferator-activated receptor alpha (Homo sapiens) (Q07869 whole entry, looked up): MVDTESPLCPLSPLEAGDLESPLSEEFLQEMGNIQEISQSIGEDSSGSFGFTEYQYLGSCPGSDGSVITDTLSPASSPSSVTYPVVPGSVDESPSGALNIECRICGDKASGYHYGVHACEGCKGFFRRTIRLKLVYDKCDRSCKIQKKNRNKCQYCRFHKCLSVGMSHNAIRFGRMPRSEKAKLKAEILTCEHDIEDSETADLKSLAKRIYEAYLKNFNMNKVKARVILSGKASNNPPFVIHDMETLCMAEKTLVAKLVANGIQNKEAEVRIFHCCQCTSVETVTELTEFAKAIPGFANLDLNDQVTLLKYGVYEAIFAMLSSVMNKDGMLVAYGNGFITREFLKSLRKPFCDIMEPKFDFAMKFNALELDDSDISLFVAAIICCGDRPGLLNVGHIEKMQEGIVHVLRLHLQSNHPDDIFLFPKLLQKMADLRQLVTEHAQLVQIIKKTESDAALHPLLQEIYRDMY

Test [18] in a line: qHTS assay for small molecule agonists of the antioxidant response element (ARE) signaling pathway measured by Nrf2-dependant transcriptional activity - cell viability counter screen (AID 720653; active = well fitted curve in the direction sought with a large enough effect in the repeat runs; an effect the other way counts as inactive or inconclusive; note: % is set by controls: 0 for no effect and ±100 for the full control effect). Conditions: ARE-bla HepG2 viability, CellTiter-Glo ATP luminescence, 16 h; max response: stronger effect = lower value. In outline:
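ARE-bla HepG2 cells (2,000/well) rested 5 hrs at 37C/5% CO2, then exposed to compounds in DMSO for 16 hrs. Viability was read in the same wells as intracellular ATP by luminescence, 30 min at room temperature after reagent addition.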

Test [19] addresses Nuclear receptor subfamily 1 group I member 2 (Rattus norvegicus) (UniProt Q9R1A7). Nature of the test: qHTS assay for small molecule activators of the rat pregnane X receptor (rPXR) signaling pathway (AID 651751; call rule not given here; note: 0% is about no effect). Conditions: rPXR reporter cells, luciferase (One-Glo), 24 h.
The target in test [20] is Luciferin 4-monooxygenase (Photinus pyralis) (UniProt P08659). Nature of the test: Biochemical firefly luciferase enzyme assay for NPC (AID 624030; active = well fitted curve in the direction sought with a large enough effect; an effect the other way counts as inactive or inconclusive;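 note: purified P. pyralis luciferase at 10 nM with luciferin and ATP substrate; series mostly up to about 59 µM; 0% = DMSO and -100% = full luciferase inhibition by PTC124 control; nearly all actives have a fitted effect of over 70% in size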). In outline:
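Counter-screen for direct inhibition of the luciferase enzyme by approved-drug library compounds, run at 10 nM enzyme in 50 mM Tris acetate (final). Luminescence was read within 5 min of enzyme-buffer addition and normalized to PTC124 versus DMSO (0%).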

Results filed as inconclusive are left out. Active and inactive are the calls of the source. Unless noted, calls come from the whole dose curve.

Chain of Luciferin 4-monooxygenase (Photinus pyralis) (P08659 whole entry, looked up): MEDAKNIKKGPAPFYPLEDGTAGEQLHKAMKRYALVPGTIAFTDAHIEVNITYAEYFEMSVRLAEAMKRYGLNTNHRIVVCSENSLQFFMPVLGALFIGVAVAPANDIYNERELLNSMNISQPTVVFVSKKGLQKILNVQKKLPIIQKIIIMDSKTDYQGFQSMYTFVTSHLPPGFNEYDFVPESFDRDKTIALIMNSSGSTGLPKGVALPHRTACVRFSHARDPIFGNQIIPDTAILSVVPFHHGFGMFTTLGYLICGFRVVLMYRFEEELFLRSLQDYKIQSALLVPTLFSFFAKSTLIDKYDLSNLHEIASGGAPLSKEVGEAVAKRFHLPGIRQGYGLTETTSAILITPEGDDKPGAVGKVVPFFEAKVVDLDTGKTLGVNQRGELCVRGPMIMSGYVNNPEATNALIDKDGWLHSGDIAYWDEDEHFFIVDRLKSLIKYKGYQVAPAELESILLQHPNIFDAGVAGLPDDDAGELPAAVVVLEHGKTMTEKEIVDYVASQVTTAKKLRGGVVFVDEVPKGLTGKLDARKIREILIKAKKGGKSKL
Chain of Vitamin D3 receptor (Homo sapiens) (P11473 whole entry, looked up): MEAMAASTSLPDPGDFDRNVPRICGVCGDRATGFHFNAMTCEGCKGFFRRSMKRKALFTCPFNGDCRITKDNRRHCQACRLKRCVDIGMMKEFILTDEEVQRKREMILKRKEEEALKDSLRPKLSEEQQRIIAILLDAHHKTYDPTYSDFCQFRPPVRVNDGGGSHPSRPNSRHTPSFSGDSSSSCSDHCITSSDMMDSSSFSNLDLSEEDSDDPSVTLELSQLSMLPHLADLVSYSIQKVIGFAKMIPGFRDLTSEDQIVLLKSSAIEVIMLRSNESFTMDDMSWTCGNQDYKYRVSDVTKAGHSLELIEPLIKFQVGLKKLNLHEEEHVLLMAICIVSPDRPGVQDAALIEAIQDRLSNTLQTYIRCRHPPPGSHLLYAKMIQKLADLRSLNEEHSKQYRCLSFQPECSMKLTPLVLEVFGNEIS
Chain of Nuclear receptor subfamily 1 group I member 2 (Rattus norvegicus) (Q9R1A7 whole entry, looked up): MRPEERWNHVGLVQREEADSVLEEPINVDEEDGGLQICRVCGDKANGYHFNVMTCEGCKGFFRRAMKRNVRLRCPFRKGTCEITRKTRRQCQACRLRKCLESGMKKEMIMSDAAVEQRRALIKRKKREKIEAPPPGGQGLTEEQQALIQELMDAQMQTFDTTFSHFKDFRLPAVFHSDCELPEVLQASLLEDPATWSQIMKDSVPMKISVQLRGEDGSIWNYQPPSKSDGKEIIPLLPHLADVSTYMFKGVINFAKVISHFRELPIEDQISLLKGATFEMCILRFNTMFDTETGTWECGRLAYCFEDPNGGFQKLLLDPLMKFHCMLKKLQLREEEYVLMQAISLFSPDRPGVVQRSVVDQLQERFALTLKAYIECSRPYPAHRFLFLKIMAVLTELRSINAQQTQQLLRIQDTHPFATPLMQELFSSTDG
Chain of Peroxisome proliferator-activated receptor delta (Homo sapiens) (Q03181 whole entry, looked up): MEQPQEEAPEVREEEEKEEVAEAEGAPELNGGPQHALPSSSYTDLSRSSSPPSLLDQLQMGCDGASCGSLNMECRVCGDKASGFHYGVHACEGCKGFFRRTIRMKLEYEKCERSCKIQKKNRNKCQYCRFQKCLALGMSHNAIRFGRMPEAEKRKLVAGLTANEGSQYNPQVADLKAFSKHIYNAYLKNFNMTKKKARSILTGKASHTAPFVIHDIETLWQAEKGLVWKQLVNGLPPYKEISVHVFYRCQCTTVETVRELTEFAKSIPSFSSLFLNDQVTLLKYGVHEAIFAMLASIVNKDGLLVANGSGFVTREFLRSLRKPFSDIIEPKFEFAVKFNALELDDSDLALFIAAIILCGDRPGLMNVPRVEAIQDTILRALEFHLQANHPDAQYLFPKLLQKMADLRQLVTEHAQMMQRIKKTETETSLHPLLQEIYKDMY

With `N[C@@H](Cc1ccccc1)C(=O)O`, the call in test [1], in test [4] and in [12] was inactive. In addition, the Potency is 11.2 µM (active) in [2] and 54.5 µM (active) in [13]. Besides, the max response in test [3] is -16.9%; in test [7] it was -4.85%; in test [10], -15%; in [11], 7.11% (inactive); in test [17], -0.0138% (inactive); in [18], -5.99% (inactive). Also, in test [19], the max response was -0.251% (inactive). Further, the Potency result in test [5], in [6], in test [8] and in [9] was “inactive” each time. Further, the activation in [14] is -1.26% (inactive); in test [15], 0.13% (inactive); in test [16] it was -0.444% (inactive).
`O=C(O)[C@@H](O)[C@@H](O)[C@H](O)[C@H](O)CO`: the molecule was classed as inactive in test [20] and in test [12].
For the molecule `C[C@]12CC[C@H]3c4ccc(O)cc4CC[C@@H]3[C@H]1CC[C@@H]2OP(=O)(O)O`, the call in test [20] was inactive.
